# Source: PubChem BioAssay
# CYP2C9 inh – blockers of cytochrome P450 2C9 activity – biochemical, luminescence, ADME assay, primary screen | inhibition, % at 5 µM | 96,000 compounds, 20% hits | CYP2C9 Supersomes, luciferin-H conversion | AID 777, 2007 | P11712;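 active = blocking of liver enzyme CYP2C9 beyond about 50% at 5 µM, limit read from the data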
# CYP2C19 inhib – blockers of cytochrome P450 2C19 activity – biochemical, luminescence, ADME assay, primary screen. CYP2C19 Supersomes, luciferin-H EGE luminescence, 30 min. inhibition, % at 5 µM. 96,000 compounds, 21% hits;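 active = CYP2C19 inhibition above a set limit at 5 µM in the primary screen, cut at about 50% in these data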;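 also: plate controls were negative control wells for no effect and 2.5 mM tranylcypromine positive control for full effect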
# Target sequence (P33261 whole entry, looked up): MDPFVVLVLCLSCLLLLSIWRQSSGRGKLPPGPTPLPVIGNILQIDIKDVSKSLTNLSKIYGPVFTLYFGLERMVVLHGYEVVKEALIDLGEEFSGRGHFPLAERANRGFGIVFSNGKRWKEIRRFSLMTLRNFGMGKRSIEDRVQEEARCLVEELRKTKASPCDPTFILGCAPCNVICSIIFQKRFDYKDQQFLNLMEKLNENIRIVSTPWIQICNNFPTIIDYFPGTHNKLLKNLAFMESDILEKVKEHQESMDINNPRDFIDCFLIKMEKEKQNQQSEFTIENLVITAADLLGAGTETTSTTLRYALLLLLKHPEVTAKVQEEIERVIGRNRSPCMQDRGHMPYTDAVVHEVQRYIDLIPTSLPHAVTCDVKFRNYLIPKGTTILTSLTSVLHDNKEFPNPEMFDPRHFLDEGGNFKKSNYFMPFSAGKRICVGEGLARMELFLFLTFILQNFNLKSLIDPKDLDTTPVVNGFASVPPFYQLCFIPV
# Measles CPE – compounds protecting cells from measles virus cytopathic effect, primary screen, measles RdRp inhibitor project, single point, MLSMR library, absorbance; 140,000 compounds, 1.5% hits; protection (pct of control), % at 4 µM; Measles virus-infected cells, CPE protection; AID 841, 2007; in the data active = protection mostly above about 24%, no sharp cut-off; inactive = mostly below about 26%
# CYP2C9 act – human CYP2C9 activators, primary screen, biochemical, luminescence; recombinant CYP2C9, luciferin-H conversion; active compounds read high; factor 1 = untreated enzyme, 0 = blocked; AID 1024, 2008; activation factor at 5 µM; Cytochrome P450 2C9 (Homo sapiens), P11712; 96,000 compounds, 1.4% hits;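 active = activation factor of 2 or more for CYP2C9 at a 5 µM dose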;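 also: 0 = sulfaphenazole-blocked wells and 1 = vehicle-only wells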
# CYP2C19 act – human CYP2C19 activators, primary screen, biochemical, luminescence; activation factor at 5 µM; 96,000 tested, under 10 active; recombinant CYP2C19, luciferin-H EGE luminescence; active compounds read high; 0 = fully inhibited enzyme, 1 = untreated enzyme; Cytochrome P450 2C19 (Homo sapiens), P33261;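 active = activation factor of at least 2 at 5 µM in the primary screen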;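 also: 0 = wells with 2.5 mM tranylcypromine and 1 = vehicle-only wells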
# * = called active by the depositor; · = no result given. In the library only some 22% were active in any assay of this set; here they are far more common.
SMILES,CYP2C9 inh,CYP2C19 inhib,Measles CPE,CYP2C9 act,CYP2C19 act
COc1cccc(OC)c1C1=NCC(=O)Nc2c1oc1ccc(Br)cc21,65*,40,8,0.3,0.6
Cc1[nH]c2c(Cl)cccc2c1CCN,-3,6,·,1,0.9
O=C(NC(Oc1ccccc1)C(Cl)(Cl)Cl)c1ccccc1 (stereo not drawn),9,15,5,0.9,0.8
Nc1c(C(=O)NCc2ccco2)c2nc3ccccc3nc2n1Cc1ccccc1,·,·,2,·,·
CCOC(=O)c1nc2ccccc2c(=O)n1-c1cccc(C)c1,52*,41,18,0.5,0.6
COCCOC(=O)c1c(N)n(Cc2ccccc2)c2nc3ccccc3nc12,22,21,6,0.8,0.8
CCOC(=O)Cn1cc(C(=O)c2ccccc2F)c2ccccc21,48,68*,16,0.5,0.3
Cc1ccc(C(c2nnnn2Cc2ccccc2)N2CC=C(c3ccc(F)cc3)CC2)cc1 (stereo not drawn),50*,70*,6,0.5,0.3
COc1ccc(C2NCc3ccccc3-n3cccc32)cc1 (stereo not drawn),15,50,18,0.8,0.5
COc1ccccc1-n1c(O)c(C=NCc2ccc3c(c2)OCO3)c(=O)[nH]c1=O,18,-1,4,0.8,1
Nc1cc(Cl)c2nonc2c1[N+](=O)[O-],·,·,1,·,·
CCn1nc(-c2cccs2)nc2c(=O)n(C)c(=O)nc1-2,91*,99*,6,0.1,0
O=C1NC(=O)N(Cc2ccco2)C(=O)/C1=C/c1ccc(-c2cccc([N+](=O)[O-])c2)o1,·,·,8,·,·
O=P(N1CCCCC1)(N1CCCCC1)C(Cl)(Cl)Cl,46,36,5,0.5,0.6
CCN(CC)CCNC(=O)c1c(O)c2ccccc2n(Cc2ccccc2)c1=O,9,12,1,0.9,0.9
COc1ccccc1CCNC1CCC(C)CC1 (stereo not drawn),·,·,14,·,·
CC(NCc1ccccc1Cl)C(O)c1ccccc1 (stereo not drawn),1,96*,15,1,0
COc1ccc(CCN(C)Cc2c(F)cccc2F)cc1OC,14,80*,2,0.9,0.2
Cc1cccnc1-n1c(-c2ccco2)nc2ccccc2c1=O,20,8,13,0.8,0.9
S=C(c1ccc(Cl)cc1)N1CCOCC1,10,66*,1,0.9,0.3
Cc1cccc(CS(=O)(=O)Cc2ccc(C(=O)N3CCC4(CC3)OCCO4)o2)c1,58*,33,26,0.4,0.7
CCOC(=O)N(C)c1ccc(C(O)(C(=O)OCC)C(F)(F)F)cc1 (stereo not drawn),70*,61*,4,0.3,0.4
N[C@@H](Cc1c[nH]c2ccccc12)c1nnc(SCc2ccccc2)o1,32,43,45*,0.7,0.6
Nc1c(C(=O)NCc2ccco2)c2nc3ccccc3nc2n1Cc1ccc(F)cc1,28,23,4,0.7,0.8
CC/C(=N\Nc1ccccc1)c1c(O)n(C)c(=O)n(C)c1=O,·,·,28*,·,·
SMILES,CYP2C9 inh,CYP2C19 inhib,Measles CPE,CYP2C9 act,CYP2C19 act
CCC(=NCc1ccc2c(c1)OCO2)c1c(O)n(C)c(=O)n(C)c1=O,62*,29,3,0.4,0.7
CCCC1=C(C(=O)OCC)C2(C(=O)Nc3ccc(C)cc32)C(C#N)=C(N)O1 (stereo not drawn),51*,62*,1,0.5,0.4
CN(C)C(Cc1ccc(Cl)cc1)C(=O)c1ccccc1 (stereo not drawn),·,·,10,·,·
CCC(=NC1CC1)c1c(O)n(C2CCCCC2)c(=O)[nH]c1=O,2,99*,14,1,0
O=C(c1ccccc1)c1cn(CC(=O)N2CCCC2)c2ccccc12,12,10,17,0.9,0.9
CC1N(O)C2CCCCCC2N1O (stereo not drawn),-8,-15,6,1.1,1.1
CCCCCCCSc1cc(OC)c(CCNC)cc1OC,2,81*,12,1,0.2
CC12CN3CN(C1)CC(c1ccccc1)(C3)C2=O,·,·,6,·,·
CCOC(=O)C(O)(c1ccc(N(CC)C(=O)OC)cc1)C(F)(F)F (stereo not drawn),69*,64*,5,0.3,0.4
Cc1c(C(=O)N2CCC3(CC2)OCCO3)sc2ncnc(N(C)c3ccccc3)c12,73*,13,5,0.3,0.9
COc1nc2ccccc2c(=O)n1-c1ccc(C)cc1,·,·,5,·,·
CN(C)C(=O)Oc1c(Cl)cc(Cl)c2ccccc12,-210,32,1,3.1*,0.7
CC(=O)Nc1cc(C(=O)N2CCC3(CC2)OCCO3)ccc1S(=O)(=O)c1ccc(C)cc1,-4,7,11,1,0.9
O=C(Cn1c(=O)c(C(F)(F)F)nc2ccccc21)N1CCC2(CC1)OCCO2,0,-10,3,1,1.1
COc1ccccc1CC1C(=O)C2CCN1CC2 (stereo not drawn),-8,-12,5,1.1,1.1
O=C(c1cccn2c(=O)c3cc(Br)ccc3nc12)N1CCC2(CC1)OCCO2,55*,32,15,0.5,0.7
O=C(c1ccc(CS(=O)(=O)c2ccccc2)o1)N1CCC2(CC1)OCCO2,47,81*,2,0.5,0.2
Cc1ccc(S(=O)(=O)Nc2cc(C(=O)N3CCC4(CC3)OCCO4)ccc2N2CCCCC2)cc1,63*,54*,5,0.4,0.5
COc1ccc(CC(=O)N2CCN(C)CC2)cc1OC,-9,-2,12,1.1,1
CCOC(=O)C1=C(N)Oc2cc(C)oc(=O)c2C12C(=O)N1c3c(cccc32)C(C)=CC1(C)C (stereo not drawn),16,53*,5,0.8,0.5
Cc1ccc(N2C(=O)NC(=O)/C(=C\c3cc(C)n(-c4sc5c(c4C#N)CCCC5)c3C)C2=O)cc1,·,·,23,·,·
COc1ccccc1/C=N/N=C(/N)N[N+](=O)[O-],0,1,0,1,1
CCC(C)n1c(O)c(C(c2ccccn2)c2c(O)n(C(C)CC)c(=S)[nH]c2=O)c(=O)[nH]c1=S (stereo not drawn),36,-3,5,0.6,1
O=C(c1ccc(CS(=O)(=O)c2ccc(Br)cc2)o1)N1CCC2(CC1)OCCO2,54*,42,5,0.5,0.6
CC(C)OCCCNC(=O)c1c(N)n(CC2CCCO2)c2nc3ccccc3nc12 (stereo not drawn),85*,67*,4,0.2,0.3
CCOP(=O)(OCC)C(NC(=O)c1ccccc1Cl)=C(Cl)Cl,-5,14,0,1.1,0.9
CCCCn1c(N)c(C(=O)OCC2CCCO2)c2nc3ccccc3nc21 (stereo not drawn),74*,68*,14,0.3,0.3
CCC(C)N1CCN(C(=O)Cc2ccccc2)CC1 (stereo not drawn),5,36,5,1,0.6
CCOC(=O)C(NC(=O)CCl)(Nc1ccc(C(O)(C(=O)OCC)C(F)(F)F)cc1)C(F)(F)F (stereo not drawn),·,·,10,·,·
